This is an account of results in PubChem BioAssay.

Active and inactive are the calls of the source.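 Rule for the calls, unless noted: active = inhibition above 20% together with a positive visual image hit; inconclusive = visual image hit but inhibition not above 20%; inactive = no visual image hit.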

The nature of test [1]: inhibitors of TNFa-induced NFkB p65 translocation, primary screen, imaging, HUVEC, MLSMR starter and 10KST1 sets (AID 438).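 For inhibition: signal is the nuclear over cytoplasmic p65 intensity ratio per well.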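 Note: compound added about 3h40 before a 20 min TNFalpha stimulation.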 The following applies: HUVEC TNFa-induced p65 nuclear translocation; cell count: measured here: nuclei count (cytotoxicity indicator), at 2.08 µM; inhibition: at 2 µM, stronger effect = higher value, 0% TNFa-plus-vehicle, 100% no-TNFa wells.
Test [2] is described as follows: inhibitors of mutant huntingtin aggregation, primary screen, imaging, exon1htt(103Q)mCFP cells, high-content imaging (AID 483;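 active = visual image review flags a hit and inhibition of aggregation exceeds 20%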;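 note: compound exposure lasted 3 days before fixation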;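 for nuclei count: percent of the per-plate median nuclei count of sample wells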). The following applies: exon1htt(103Q)mCFP cell line, aggregate imaging, at 2 µM; inhibition of aggregation: stronger effect = higher value; nuclei count: measured here: cell count, toxicity.
The nature of test [3]: inhibitors of E-selectin induction by TNFa, primary screen, imaging, HUVEC, immunofluorescence, MLSMR starter and 10KST1 sets (AID 487;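 active = visually confirmed hit in the image check and inhibition above 20%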;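 for inhibition: signal is fraction of cell area covered by stained E-selectin grains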;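 for nuclei count: 100% = median nuclei count of all wells on the same plate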). The following applies: HUVEC TNFalpha-induced E-selectin immunofluorescence imaging, at 2 µM; inhibition: stronger effect = higher value; nuclei count: measured here: cell number, toxicity.
In test [4] the target is Voltage-gated potassium channel subunit beta-2 (Rattus norvegicus) (UniProt P62483). Kind of test: KvBeta enzyme negative modulators, primary screen, biochemical, NADPH fluorescence (AID 622;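 active = fluorescence slope higher than the sample average by over 3 SD, cut at about -0.22 in these data, passing the limit was not always enough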;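 note: slope of raw intensity against log time taken from 70 to 1610 s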). Conditions: recombinant KvBeta, 4-cyanobenzaldehyde reduction, at 10 µM, stronger effect = higher value.
The target is the same in test [5]. Kind of test: KvBeta positive modulators, primary screen, biochemical, NADPH fluorescence (AID 623;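 active = NADPH fluorescence slope more negative than the mean of all samples by about 3 SD, 99.7% confidence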;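 note: fluorescence intensity change per second fitted from 20 to 320 s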). Conditions: Recombinant KvBeta, NADPH fluorescence decrease slope, 10 min; at 10 µM; stronger effect = lower value.
In test [6] the target is Alpha-2C adrenergic receptor (Homo sapiens) (UniProt P18825). Description: modulators of alpha2C/GIRK thallium flux, primary screen, cell-based, HEK293 alpha2C/GIRK1/2 (AID 624;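 active = fluorescence slope after compound addition differing from the mean of all screened samples at 99.7% confidence, in either direction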;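 note: slope of fluorescence ratio to pre-addition baseline per second over 15 to 24 s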). The following applies: thallium flux BTC fluorescence, at 10 µM, actives lie on both sides.
Test [7] in a line: inhibitors of Sendai virus-induced IRF3 signaling, primary screen, TLR/RLR signaling modifier project, cell-based, Sendai virus stimulus, luciferase, 10K MLSCN set (AID 602276;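 active = inhibition at or above 50% at 10 µM; inactive = inhibition below 50%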;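 note: firefly luciferase from ISG56 promoter only with Renilla not read in this screen; 0% = Sendai virus plus DMSO and 100% = medium plus DMSO without virus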). The following applies: HEK293 RL24 IRF3 luciferase reporter, at 10 µM, stronger effect = higher value. In general terms: Reporter assays use an easily measured gene product as a stand-in for the process of interest.

Test [8] in a line: inhibitors of poly I:C-induced TLR3 signaling, primary screen, cell-based, poly I:C stimulus, luciferase, 10K MLSCN set (AID 602277;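 active = inhibition of the reporter signal at or above 50%; inactive = inhibition below 50%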). Conditions: HEK293-TLR3 RL24 IRF3 luciferase reporter, at 10 µM, stronger effect = higher value.

Voltage-gated potassium channel subunit beta-2 (Rattus norvegicus), sequence (P62483 whole entry, looked up): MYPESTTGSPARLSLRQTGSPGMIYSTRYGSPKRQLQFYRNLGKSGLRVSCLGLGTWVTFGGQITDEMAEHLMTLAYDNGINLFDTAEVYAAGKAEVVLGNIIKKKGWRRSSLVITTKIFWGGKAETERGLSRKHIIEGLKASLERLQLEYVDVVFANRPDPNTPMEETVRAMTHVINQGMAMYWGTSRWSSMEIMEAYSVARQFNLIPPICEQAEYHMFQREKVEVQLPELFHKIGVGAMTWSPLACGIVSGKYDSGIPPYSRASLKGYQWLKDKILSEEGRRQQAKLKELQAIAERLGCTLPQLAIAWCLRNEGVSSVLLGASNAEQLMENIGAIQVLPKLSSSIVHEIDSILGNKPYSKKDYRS
Alpha-2C adrenergic receptor (Homo sapiens), sequence (P18825 whole entry, looked up): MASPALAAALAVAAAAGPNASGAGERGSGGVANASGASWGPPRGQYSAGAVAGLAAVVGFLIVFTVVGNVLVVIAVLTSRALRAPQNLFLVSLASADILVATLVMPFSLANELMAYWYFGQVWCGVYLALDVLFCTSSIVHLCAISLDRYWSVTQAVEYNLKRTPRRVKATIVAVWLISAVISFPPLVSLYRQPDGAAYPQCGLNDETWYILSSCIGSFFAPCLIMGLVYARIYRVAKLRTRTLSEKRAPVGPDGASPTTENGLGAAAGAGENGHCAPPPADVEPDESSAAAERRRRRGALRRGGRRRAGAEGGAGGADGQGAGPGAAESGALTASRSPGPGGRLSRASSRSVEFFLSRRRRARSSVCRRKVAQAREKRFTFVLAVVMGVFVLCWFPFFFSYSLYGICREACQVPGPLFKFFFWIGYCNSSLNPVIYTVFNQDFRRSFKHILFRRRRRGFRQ

`OC(CN1CCN(c2ccccn2)CC1)Cn1c2ccccc2c2ccccc21` (centres undefined): the cell count in test [1] stood at 386. The inhibition (usually the change of the read-out against control, counted positive when it falls) in test [1] is 5.1% (inactive); in test [3] it was -14.4% (inactive); in test [7] it was 1.54% (inactive); in test [8], 21.8% (inactive). Besides, the inhibition of aggregation in test [2] was 7.2% (inactive). For the same compound, the values for the nuclei count in test [2] and in test [3] were 104% and 107%, respectively. For the same compound, in test [4], the fluorescence slope is -0.472 (inactive). In test [5], the NADPH fluorescence slope is 5.1e-05 (inactive). In addition, the slope in test [6] was 0.00493 (inactive).
For `O=C(O)c1ccc(-c2ccc(O)c(F)c2)cc1`, in test [1], the cell count is 677. Further, the inhibition in test [1] is 1.3% (inactive); in test [3], -11.2% (inactive); in test [7], -3.64% (inactive); in test [8], 17.3% (inactive). In test [2], the inhibition of aggregation is 11% (inactive). Further, the nuclei count was 89.9% in test [2] and 104% in test [3]. Besides, the fluorescence slope in test [4] was -0.59 (inactive). The NADPH fluorescence slope in test [5] is -4.3e-05 (inactive). Also, the slope in test [6] was 0.0076 (inactive).
For `Cc1ccc(C(=O)Nc2ccc(Cl)cn2)cc1S(=O)(=O)N1CCOCC1`, the cell count in test [1] worked out at 568. Further, the inhibition in test [1] was -10.1% (inactive); in test [3], -12.7% (inactive); in test [7] it was -6.64% (inactive); in test [8] it was -36% (inactive). Further, in test [2], the inhibition of aggregation is -0.1% (inactive). The values for the nuclei count in test [2] and in test [3] were 112% and 102%, respectively. In addition, in test [4], the fluorescence slope was -0.503 (inactive). Further, the NADPH fluorescence slope in test [5] is 9.5e-06 (inactive). For the same compound, the slope in test [6] is 0.00409 (inactive).
With `CCN(Cc1cc2cc(OC)ccc2[nH]c1=O)C(=O)c1ccncc1`, the cell count in test [1] came out at 458. Moreover, the inhibition in test [1] is -1% (inactive); in test [3], -34.1% (inactive); in test [7] it was 13.5% (inactive); in test [8], 20.1% (inactive). Also, the inhibition of aggregation in test [2] was -12.3% (inactive). Further, the nuclei count was determined as 111% in test [2] and 198% in test [3]. The fluorescence slope in test [4] was -0.498 (inactive). For the same compound, the NADPH fluorescence slope in test [5] was 4.7e-05 (inactive). Moreover, the slope in test [6] was 0.00638 (inactive).
In the case of `c1ccc(Cc2nn3c(Cn4cnc5ccccc54)nnc3s2)cc1`, the cell count in test [1] was determined as 415. Moreover, the inhibition in test [1] is 1.4% (inactive); in test [3] it was -19.6% (inactive); in test [7] it was 15.8% (inactive); in test [8] it was -2.79% (inactive). For the same compound, in test [2], the inhibition of aggregation is 9.2% (inactive). For the same compound, the nuclei count in test [2] is 80.7%; in test [3] it was 91.6%. Further, the fluorescence slope in test [4] was -0.512 (inactive). Also, the NADPH fluorescence slope in test [5] is -5.6e-05 (inactive). In addition, in test [6], the slope is 0.00479 (inactive).
On to `CCOC(=O)C1CCCN(CCC(C)c2ccccc2)C1` (centres undefined), for which the cell count in test [1] stood at 469. For the same compound, the inhibition in test [1] is -2.7% (inactive); in test [3], 25% (inactive); in test [7], 14.2% (inactive); in test [8] it was 29.6% (inactive). Moreover, in test [2], the inhibition of aggregation is 2.6% (inactive). Besides, the nuclei count in test [2] is 92.9%; in test [3], 76.3%. Moreover, in test [4], the fluorescence slope is -0.612 (inactive). The NADPH fluorescence slope in test [5] was -4.1e-05 (inactive). In test [6], the slope was 0.00315 (inactive).
`O=C(Nc1cnccn1)c1cccs1`: the cell count in test [1] is 655. The inhibition was -17.2% (inactive) in test [1], -34.1% (inactive) in test [3], 10.2% (inactive) in test [7] and 12.3% (inactive) in test [8]. Moreover, the inhibition of aggregation in test [2] is -13.1% (inactive). Further, the nuclei count in test [2] was determined as 122%; in test [3] it was 110%. Moreover, the fluorescence slope in test [4] is -0.517 (inactive). Moreover, the NADPH fluorescence slope in test [5] was -2.8e-05 (inactive). Moreover, in test [6], the slope is 0.00591 (inactive).
Regarding `c1ccc(OCc2nc(-c3ccccc3)no2)cc1`, the cell count in test [1] stood at 300. Besides, the inhibition is 2.6% (inactive) in test [1], -72.6% (inactive) in test [3], -80.4% (inactive) in test [7] and -193% (inactive) in test [8]. For the same compound, the inhibition of aggregation in test [2] is 12.9% (inactive). In addition, the values for the nuclei count in test [2] and in test [3] were 87.7% and 91.1%, respectively. Also, the fluorescence slope in test [4] is -0.539 (inactive). The NADPH fluorescence slope in test [5] was 4.5e-05 (inactive). Moreover, the slope in test [6] is 0.0046 (inactive).
`c1ccc(Cn2nnc3c(N4CCCCCC4)ncnc32)cc1`: the cell count in test [1] was 525. In addition, the inhibition in test [1] is -4.2% (inactive); in test [3], -63.4% (inactive); in test [7] it was -20.2% (inactive); in test [8], -76.6% (inactive). Further, in test [2], the inhibition of aggregation was 35.8% (inactive). The figures for the nuclei count in test [2] and in test [3] were 76.5% and 95.6%, respectively. Moreover, the fluorescence slope in test [4] is -0.55 (inactive). Also, the NADPH fluorescence slope in test [5] was -2.5e-05 (inactive). In addition, the slope in test [6] was 0.0062 (inactive).
Consider `CSc1nc(C)cc(OCC(=O)N2CCOCC2)n1`, for which the cell count in test [1] is 262. Besides, the inhibition in test [1] was -7.5% (inactive); in test [3], -37.5% (inactive); in test [7], 7.52% (inactive); in test [8] it was 23.9% (inactive). Moreover, in test [2], the inhibition of aggregation was 25.5% (inactive). The results for the nuclei count in test [2] and in test [3] were 104% and 95%, respectively. Further, the fluorescence slope in test [4] is -0.451 (inactive). Also, the NADPH fluorescence slope in test [5] is -3.8e-05 (inactive). In addition, in test [6], the slope was 0.00307 (inactive).
For the compound `CCCCCc1c(C)nc(SCC(=O)O)[nH]c1=O`, the cell count in test [1] came to 611. The inhibition is -5.4% (inactive) in test [1], -31.8% (inactive) in test [3], -8.6% (inactive) in test [7] and -1.36% (inactive) in test [8]. The inhibition of aggregation in test [2] was 12.9% (inactive). In addition, the nuclei count in test [2] stood at 97.3%; in test [3] it was 106%. In addition, the fluorescence slope in test [4] is -0.539 (inactive). In addition, the NADPH fluorescence slope in test [5] is 3.4e-05 (inactive). The slope in test [6] was 0.00694 (inactive).
Regarding `Cc1ccccc1NS(=O)(=O)c1cc(S(C)(=O)=O)ccc1Cl`, the cell count in test [1] turned out to be 552. Besides, the inhibition was 7.7% (inactive) in test [1], -43.9% (inactive) in test [3], -5.83% (inactive) in test [7] and 4.63% (inactive) in test [8]. Besides, the inhibition of aggregation in test [2] is -3% (inactive). For the same compound, the nuclei count in test [2] was 102%; in test [3], 119%. Moreover, the fluorescence slope in test [4] is -0.436 (inactive). The NADPH fluorescence slope in test [5] is 2.4e-05 (inactive). Further, the slope in test [6] was 0.00562 (inactive).
Take `CCCCn1c(=O)[nH]c(=O)c2c1nc(COc1ccc(C#N)cc1)n2CCC`: the cell count in test [1] was determined as 337. Moreover, the inhibition is 3.4% (inactive) in test [1], 32.8% (inactive) in test [3], 10.1% (inactive) in test [7] and 30.2% (inactive) in test [8]. Besides, in test [2], the inhibition of aggregation was -40.4% (inactive). Also, the nuclei count in test [2] is 97.4%; in test [3], 110%. The fluorescence slope in test [4] is -0.538 (inactive). For the same compound, the NADPH fluorescence slope in test [5] is 6.8e-06 (inactive). Further, the slope in test [6] was 0.00653 (inactive).
In the case of `CCOC(=O)N1CCC(N2C(=O)c3ccccc3C2Nc2ccc3c(C)cc(=O)oc3c2)CC1` (centres undefined), in test [1], the cell count came out at 654. The inhibition in test [1] was 2.3% (inactive); in test [3], -65.6% (inactive); in test [7], 14.2% (inactive); in test [8], 18% (inactive). In test [2], the inhibition of aggregation was -19.4% (inactive). For the same compound, the nuclei count in test [2] was found to be 101%; in test [3], 121%. In addition, the fluorescence slope in test [4] was -0.0451 (active). For the same compound, in test [5], the NADPH fluorescence slope was -9.7e-08 (inactive). Moreover, the slope in test [6] is 0.00764 (inactive).
